Bioassay records from PubChem BioAssay.
This excerpt belongs to a sample that is enriched for hits.
hDAT+cocaine: modulates human dopamine transporter uptake under cocaine; Q01959; LLC-PK1 hDAT cells, [14C]-dopamine uptake with cocaine IC80; actives deviate in either direction; B-score at 10 µM; actives 1.3% (n = 110,000); AID 449768;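 active = Z score or B-score, a plate-position-corrected score, falls beyond the plate's 99.7% confidence bounds, in either direction; inactive = both scores lie inside the 99.7% bounds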;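 also: scored against the spread of the other compound wells on the same plate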
Target sequence (Q01959 whole entry, looked up): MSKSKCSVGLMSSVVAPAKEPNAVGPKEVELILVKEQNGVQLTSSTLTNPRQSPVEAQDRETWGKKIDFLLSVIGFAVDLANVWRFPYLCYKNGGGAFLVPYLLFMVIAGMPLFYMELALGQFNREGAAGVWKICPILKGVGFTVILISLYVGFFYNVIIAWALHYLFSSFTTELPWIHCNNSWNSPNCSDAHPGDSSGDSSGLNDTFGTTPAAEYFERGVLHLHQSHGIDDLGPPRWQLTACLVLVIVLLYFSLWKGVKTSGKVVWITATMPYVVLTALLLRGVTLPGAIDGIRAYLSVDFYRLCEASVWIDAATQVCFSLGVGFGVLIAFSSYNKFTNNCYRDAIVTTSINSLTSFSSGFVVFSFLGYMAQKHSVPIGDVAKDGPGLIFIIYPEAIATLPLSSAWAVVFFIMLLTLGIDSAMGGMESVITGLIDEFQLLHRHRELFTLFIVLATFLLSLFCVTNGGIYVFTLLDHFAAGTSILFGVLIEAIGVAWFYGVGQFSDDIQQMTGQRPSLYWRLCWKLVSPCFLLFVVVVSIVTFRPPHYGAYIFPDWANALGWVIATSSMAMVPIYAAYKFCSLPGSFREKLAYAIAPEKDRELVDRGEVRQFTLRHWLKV
BAP1 block: blocks human BAP1 ubiquitin-AMC hydrolysis; Q92560; recombinant BAP1, Ub-AMC hydrolysis fluorescence kinetic; stronger effect = lower value; calls only at 20 µM; actives 0.48% (n = 72,000);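 active = activity remaining at or below 50% of control, provided the compound also passes the data quality filters; inactive = the rest, including low values that fail the filters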;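 also: 100% = DMSO wells rate and 0% = substrate alone blank rate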
D1 mod: D1 dopamine receptor (human) allosteric modulation. P21728. HEK293 D1, CRE-luciferase, dopamine EC30 potentiation; actives deviate in either direction. B-score at 10 µM. actives 5.9% (n = 58,000). AID 641;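 active = luminescence count or its row- and column-corrected plate score outside the 99.7% band of the plate's sample wells, on either side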
* marks the source's active call; other numbers are inactive results.

Cc1ccc(C(=O)c2coc3ccc(O)c(CN4CCN(C)CC4)c23)cc1 was read as hDAT+cocaine -0.011, BAP1 block inactive and D1 mod -3.1*.
Screening CCc1cc2c(=S)c(-c3ccccc3)c(C)oc2cc1OC returned BAP1 block inactive.
For CCN1CCN(c2cc(C)c3cc(NC(=O)Cc4ccc(OC)c(OC)c4)ccc3n2)CC1 the results were hDAT+cocaine 3.1*, BAP1 block inactive and D1 mod 0.2.
CCCOC(=O)c1ccc(-c2c(C)noc2-c2ccc(OC)cc2O)o1 was read as hDAT+cocaine 2.8*, BAP1 block inactive and D1 mod 0.076.
COc1cc(C2N=C(c3ccccc3)NO2)cc(Br)c1O (stereo not drawn) was read as hDAT+cocaine 2.6*, BAP1 block inactive and D1 mod 0.48.
Screening CCN(CC)CCNc1ccnc2c1ccc1nsnc12 returned BAP1 block inactive.
Cc1ccc(-c2nnc3sc(-c4ccncc4)nn23)cc1 was read as hDAT+cocaine -0.056, BAP1 block inactive and D1 mod 2.5.
For Cn1c(N)c(C#N)c2c(c1=S)CSC(C)(C)C2 the results were hDAT+cocaine -7.8* and BAP1 block inactive.
Screening CCOc1ccc2nc(NC(=O)c3ccoc3C)sc2c1 returned hDAT+cocaine 2, BAP1 block inactive and D1 mod -5.6*.
`CCc1cccc(NC(=O)c2ccc(Br)o2)c1` gave hDAT+cocaine 4.9*, BAP1 block inactive and D1 mod -1.2.
For CCN(CC)C(=O)c1sc2nc(N3CCOCC3)c3c(c2c1N)CCCC3 the results were hDAT+cocaine 3*.
Screening Cn1c(=O)n(C)c2nc([N+](=O)[O-])c(Cl)cc21 returned BAP1 block inactive.
For O=C(Nc1sc2c(c1C(=O)Nc1ccc(Cl)cc1)CCCC2)c1ccc([N+](=O)[O-])cc1 the results were BAP1 block inactive.
COc1ccc(C(=O)CSc2nnnn2C)cc1 was read as BAP1 block inactive.
Screening Cc1sc2nc(C(C)Nc3ccccc3N3CCOCC3)[nH]c(=O)c2c1C (stereo not drawn) returned hDAT+cocaine -7.5* and D1 mod 0.43.
For Cc1ccc([N+](=O)[O-])cc1N1C(=O)C2C3C=CC(C4CC34)C2C1=O (stereo not drawn) the results were BAP1 block inactive.
`O=S1(=O)C=C(Sc2nnc(-c3ccccc3)o2)c2ccccc21` gave BAP1 block inactive and D1 mod -2.9*.
For COc1cc(C2C(C(=O)OC3CCCCC3)=C(C)NC3=C2C(=O)CC(C)(C)C3)cc(OC)c1OC (stereo not drawn) the results were BAP1 block inactive.
Nc1ccccc1Nc1c([N+](=O)[O-])c(=O)oc2ccccc12 was read as BAP1 block inactive.
CC1CCCN(S(=O)(=O)c2ccc3c(c2)CCN3C(=O)C2CCC2)C1 (stereo not drawn) was read as hDAT+cocaine -0.82, BAP1 block inactive and D1 mod -4.1*.
For N#Cc1ccc(C(=O)Nc2nc(-c3ccc(F)cc3)cs2)cc1 the results were BAP1 block inactive.
Screening CCc1nc(Nc2ccccc2)c2oc3ccccc3c2n1 returned hDAT+cocaine -0.79.
`COC(=O)c1sc(N)c(C(=O)OC)c1COC(=O)C1CC(=O)N(Cc2ccco2)C1` (stereo not drawn) gave hDAT+cocaine 0.22, BAP1 block inactive and D1 mod 0.062.
`Clc1ccc(-n2nnnc2Sc2ncnc3sccc23)cc1` gave hDAT+cocaine -1.1, BAP1 block inactive and D1 mod -2.9*.
Screening O=C(CCS(=O)(=O)Cc1ccccc1)NCC1CCCO1 (stereo not drawn) returned hDAT+cocaine 2.1*, BAP1 block inactive and D1 mod -0.63.
COc1cccc(-c2ccc(=O)n(CC(=O)Nc3cc4c(cc3NC(C)=O)OCCO4)n2)c1 was read as hDAT+cocaine 0.45, BAP1 block inactive and D1 mod -0.33.
`O=C(NCCCN1CCOCC1)c1ccccc1I` gave BAP1 block inactive.
`Cc1onc(-c2ccccc2)c1C(=O)NCc1cccnc1` gave hDAT+cocaine -0.23, BAP1 block inactive and D1 mod -0.88.
For COC(=O)c1ccccc1NC(=O)CN(C)S(=O)(=O)c1ccc(OC)c(C)c1 the results were hDAT+cocaine 0.56, BAP1 block inactive and D1 mod 0.42.
Cc1cccc(N=c2oc3ccccc3cc2-c2nc3ccccc3[nH]2)c1 was read as BAP1 block inactive.
For COC(=O)c1cc(=O)n(CCc2ccc(OC)cc2)c(=Nc2ccc(F)c(Cl)c2)s1 the results were hDAT+cocaine 1.2.
Screening CCOc1ccc(C2CC(c3cccc(Cl)c3)n3nc(N)nc3N2)cc1 (stereo not drawn) returned hDAT+cocaine 0.97, BAP1 block inactive and D1 mod 1.8.
O=C(Nc1ccc(F)cc1)N1CCN(c2ccc3nnc(-c4ccc(F)cc4)n3n2)CC1 was read as hDAT+cocaine 0.056.
O=C1CC(N(CCc2ccccc2)C(=O)c2cccc(F)c2)C(=O)N1c1ccc(Cl)cc1 (stereo not drawn) was read as BAP1 block inactive.
`COC(=O)CN(C#N)c1nc(NC(C)C)nc(OC)n1` gave hDAT+cocaine -0.94.
CCOc1ccc(-c2csc(N)c2C(=O)OC)cc1 was read as hDAT+cocaine 1.2.
N#Cc1c(NC(=O)CSc2nnc(-c3ccco3)n2-c2ccccc2)sc2c1CCC2 was read as hDAT+cocaine 0.73.
CCCCCOC(=O)C1=C(C)NC2=C(C(=O)CCC2)C1c1ccccc1OC(C)C (stereo not drawn) was read as BAP1 block inactive.
Screening CCOC(=O)c1c(NC(=O)c2cccc(OC)c2)sc(C)c1C returned BAP1 block inactive.
For COc1ccc(C[C@H]2CN3C(=NC[C@@H]3Cc3ccc(O)cc3)N2CCNC(=O)c2ccc(C)c(Br)c2)cc1 the results were hDAT+cocaine -2.5*.
Screening O=C(Cc1cccs1)N1CCCC(c2nc3c(nnn3Cc3cccc(Cl)c3)c(=O)[nH]2)C1 (stereo not drawn) returned hDAT+cocaine 2.3*, BAP1 block inactive and D1 mod 0.7.
Screening COc1ccc(C(C(=O)NC(C)(C)C)N(Cc2cccs2)C(=O)CCC(=O)Nc2cc(C)on2)cc1 (stereo not drawn) returned hDAT+cocaine 3*.
For Clc1ccc(Nc2ncnc3c2cnn3-c2ccccc2)cc1 the results were hDAT+cocaine -0.016, BAP1 block inactive and D1 mod -1.1.
Screening O=C(Nc1nc(-c2ccc3ccccc3c2)cs1)c1cc([N+](=O)[O-])ccc1Cl returned BAP1 block inactive.
For CC1(C)CC(=O)C2=C(C1)Nc1cc(C(=O)c3ccccc3)ccc1NC2c1ccc(Cl)cc1 (stereo not drawn) the results were BAP1 block inactive.
